Screening results from PubChem.
MITF primary: inhibitors of human MITF; O75030; AlphaScreen MITF homodimerization, bead proximity signal; inhibition, % at 2.6 µM; actives 0.91% (n = 650,000); AID 1259374; in the data active means inhibition above about 50%
TEAD-YAP inh: TEAD-YAP interaction inhibition; HEK-TIYL cells, TEAD-Gal4/YAP UAS-luciferase luminescence; inhibition, % at 9.12 µM; actives 1.4% (n = 640,000); AID 1259422; in the data active means inhibition above about 32%
GPR151 activ: activators of human GPR151; activation, % at 11.2 µM; AID 1508602; PathHunter beta-arrestin GPR151 cells, luminescence; Q8TDV0; actives 1% (n = 650,000); in the data active means activation above about 4.9%
Target sequence (Q8TDV0 whole entry, looked up): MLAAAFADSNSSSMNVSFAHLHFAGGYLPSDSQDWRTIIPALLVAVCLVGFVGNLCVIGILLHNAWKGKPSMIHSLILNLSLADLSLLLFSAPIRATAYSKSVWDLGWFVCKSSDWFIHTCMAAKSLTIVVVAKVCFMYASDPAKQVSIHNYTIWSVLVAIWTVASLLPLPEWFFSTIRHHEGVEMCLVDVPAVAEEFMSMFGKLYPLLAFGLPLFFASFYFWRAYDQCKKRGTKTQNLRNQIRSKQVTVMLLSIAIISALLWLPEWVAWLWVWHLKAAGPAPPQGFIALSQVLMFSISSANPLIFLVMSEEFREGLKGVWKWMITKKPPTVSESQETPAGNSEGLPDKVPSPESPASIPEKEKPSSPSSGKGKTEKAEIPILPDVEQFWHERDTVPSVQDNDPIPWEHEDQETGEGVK
FBW7 act: human FBW7 E3 ligase activation, primary screen; Q969H0; normalized activity (activation), % at 26.1 µM; actives 0.13% (n = 650,000); AlphaScreen FBW7–phospho-cyclin E peptide binding, activator screen; in the data active means normalized activity above about 1.9%;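 further: purified mutant Fbw7 with reduced substrate affinity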
Each line names hits and unclear results; the compound was inactive in the other large screens. An excerpt weighted towards active compounds, which were near 3.4% of everything screened.

CC(C)NCCOCCOc1ccc(Br)cc1	none
CCCCNC(=O)c1ccc(Sc2ccc(F)cc2)c([N+](=O)[O-])c1	none
c1cc(-n2cnc3c(NCCN4CCOCC4)nc(Nc4ccc(N5CCOCC5)cc4)nc32)cs1	TEAD-YAP inh 62
Cc1ccc(C2=NN(C(=O)c3ccncc3)C(c3ccccc3F)C2)cc1 (configuration not stated)	TEAD-YAP inh 47.3
CC(C)(C)c1ccc(NC(=O)c2scc3c2CCCC3)cc1	TEAD-YAP inh 33
Cc1cnc(Nc2nc3ccccc3n2C)nc1Nc1ccc2c(c1)OCO2	TEAD-YAP inh 32.3
COc1cccc(-c2nnc3sc(CN4CCCCC4)cn23)c1	TEAD-YAP inh 48
CCn1c(C)nc2c(C)[n+](CC(=O)c3ccc(Br)cc3)ccc21	TEAD-YAP inh 38.1
COc1ccc(NS(=O)(=O)c2ccc3ccccc3c2)c2ncccc12	none
Cc1ccc(Nc2nnc(Sc3nnnn3-c3ccccc3)s2)cc1	TEAD-YAP inh 53
COc1ccc(-c2c(C)oc3cc(OS(C)(=O)=O)ccc3c2=O)cc1OC	TEAD-YAP inh 34.2
Cc1ccc(C(=O)Nc2cc3ccccc3oc2=O)cc1	TEAD-YAP inh 86
CC(=O)c1ccc(C(C)(C)C)cc1NC(=O)c1ccc(Cl)cc1	none
CCOC(=O)COc1cccc(CCNC(=O)c2ccccc2)c1	none
COC(=O)C(C)Oc1ccc2c(C)c(Cc3ccccc3)c(=O)oc2c1 (configuration not stated)	none
Cc1ccc2c(c1)C(C)CC(C)(C)N2C(=O)CSc1ncccn1 (configuration not stated)	none
Cc1cccc(C(=O)Nc2cccc(-c3nc4ccccc4s3)c2)c1	none
Cc1noc(C)c1S(=O)(=O)N1CCN(Cc2nc(C(C)(C)C)cs2)CC1	none
Cn1nccc1C(=O)Oc1cccc(/C=N/NC(=O)c2ccccc2O)c1	TEAD-YAP inh 42
Cc1ccc(NC(=O)N2C3CCC2CC(O)(c2cccnc2)C3)cc1 (configuration not stated)	none
O=C(/C=C/c1ccco1)Nc1ccccn1	TEAD-YAP inh 51
CC(C)(C)C1CCc2c(sc(NC(=O)c3cc4nc(-c5ccccc5)cc(C(F)(F)F)n4n3)c2C#N)C1 (configuration not stated)	none
C=CCOc1c(Br)cc(/C=C2/SC(=Nc3cc(C)cc(C)c3)NC2=O)cc1Br	none
c1ccc2c(CN3CCOCC3)cccc2c1	none
Cc1cccc(Cn2c(=O)c3c(nc(-n4nc(C)c(C)c4C)n3C)n(C)c2=O)c1	none
Cc1ccc(C(=O)Nc2ccc(C)c(C)c2)cc1	TEAD-YAP inh 67
COC(=O)c1ccccc1Sc1c(-c2ccccc2)nc2ncccn12	TEAD-YAP inh 45
COC(=O)C1=C(O)/C(=C\c2cc(OC)ccc2OC)N=C1C	none
Clc1ccc(-c2cn3c4ccccc4n(CCN4CCCCC4)c3n2)cc1	FBW7 act 5.0
CCN(CC)C(=O)c1sc(NC(=O)c2cccnc2)c(C(=O)OC)c1C	none
COc1ccc(C(=O)c2ccc(Br)c([N+](=O)[O-])c2)cc1	TEAD-YAP inh 64.4
CCOC(=O)Nc1ccc(Cc2ccc(NC(=O)OCC)cc2)cc1	TEAD-YAP inh 33
O=C(CN1CCCCC1)Nc1c2c(nc3ccccc13)N(c1ccccc1)CC2	none
O=C(CN1CCCCCC1)N/N=C/c1ccc(F)c(Br)c1	none
O=C(/C=C/C(Cl)(Cl)Cl)c1ccccc1	none
O=C(Nc1ccc(-c2nc3ccccc3[nH]2)cc1)c1cc(=O)c2ccccc2o1	none
CCOC(=O)C1=C(C)N=c2s/c(=C/c3ccc(-c4cccc(C(F)(F)F)c4)o3)c(=O)n2C1c1ccc(OC)cc1 (configuration not stated)	none
NC(=O)c1ccc(-c2nc(NC3CC3)c3ncn(-c4ccccc4)c3n2)cc1	TEAD-YAP inh 36
COc1cccc(/C=N/NC(=O)c2cc(C(C)C)[nH]n2)c1O	TEAD-YAP inh 49.0
COc1ccccc1C(=O)NNc1nc2c(C)cccc2s1	TEAD-YAP inh 33
Clc1ccccc1-c1nc(N2CCOCC2)c2ccccc2n1	FBW7 act 2.6
CCCNc1nc(Nc2ccc(-n3ccnc3)cc2)nc2c1ncn2-c1ccsc1	TEAD-YAP inh 50.9
COc1cc(C(=O)Nc2ncc(Cc3ccccc3)s2)cc(OC)c1OC	TEAD-YAP inh 53
O=C(O)c1cc2c3c(c1)C1CC=CC1C(c1ccc(Br)cc1)N3CC1CC=CC21 (configuration not stated)	MITF primary 72
CCOc1ccc(NC(=O)c2ccc(C(=O)Nc3ccc(OCC)cc3)cc2)cc1	none
Cc1nc(C)n(-c2ccc(Nc3ncc(F)c(-c4cc(F)cc(N5CCN(C)CC5)c4)n3)cc2)n1	TEAD-YAP inh 64
CC(=O)Nc1ccc(Nc2nc(NCCN3CCOCC3)nc3c2ncn3-c2ccsc2)cc1	TEAD-YAP inh 51
O=[N+]([O-])c1ccc(Sc2nnnn2-c2ccccc2)c2ccncc12	TEAD-YAP inh 49.8
COc1ccc2nc3[nH]nc(NC(=O)c4cc(OC)c(OC)c(OC)c4)c3cc2c1	none
CCOc1ccccc1NC(=O)CSc1nc2cc3c(cc2cc1C#N)OCCO3	TEAD-YAP inh 53
c1cnn(-c2ccnc(Nc3ccc(N4CCOCC4)cc3)c2)c1	none
COCCNC(=O)CN(C(=O)CCC(=O)Nc1cc(C)on1)c1ccc(C)cc1	none
CN(CCc1ccccc1)C1CCCN(Cc2cccnc2)C1 (configuration not stated)	none
COc1ccc([N+](=O)[O-])cc1N=Cc1cccc([N+](=O)[O-])c1	none
COc1ccc(NC(=O)CCC(C(C)=O)[N+](=O)[O-])cc1 (configuration not stated)	none
O=C1N[C@@H](Cc2cnc[nH]2)C(=O)N2CCN(C(=O)c3ccc(-c4ccccc4)cc3)C[C@H]12	none
O=c1[nH]c(Nc2ccccc2)nnc1Cc1ccccc1Cl	none
CCOc1cc(/C=C2/C(=O)ON=C2C)ccc1O	none
COc1ccc(-c2cnc3ccc(N[C@H](CO)C(C)C)nn23)c(OC)c1	FBW7 act 2.0
CCOC(=O)C(C)N1C(=O)S/C(=C/c2cc(C)n(-c3ccccn3)c2C)C1=O (configuration not stated)	none
CC(C)c1cc(C(=O)Nc2ccc(F)cc2)nn1-c1nc2ccccc2s1	none
O=C(NC(C(=O)OCc1ccccc1)c1ccccc1)c1ccccc1 (configuration not stated)	none
COc1ccc2sc(C)[n+](CC(=O)O)c2c1	none
Cc1cc(C)c2oc(-c3cccc(NC(=O)COc4cc(C)c(Cl)c(C)c4)c3)nc2c1	TEAD-YAP inh 42
COc1nn(C)cc1C(=O)N1CCCC(C(=O)N2CCN(c3cccc(Cl)c3)CC2)C1 (configuration not stated)	TEAD-YAP inh 41.8
COc1ccc(CC2(CCC(=O)N3CC4(C)CC3CC(C)(C)C4)CCC(=O)N2)cc1 (configuration not stated)	none
Fc1cc(-c2nc(Nc3cccc(CN4CCOCC4)c3)ncc2F)cc(N2CCOCC2)c1	TEAD-YAP inh 91
Cc1ccc(NC(=O)O/N=C\c2ccc(N(C)C)cc2)cc1	TEAD-YAP inh 34
Cc1ccc(C(=O)NC(=S)Nc2cc(-c3nc4ncccc4o3)ccc2Cl)cc1	none
